These results are taken from PubChem BioAssay (Tox21).

Molecules are shown by their SMILES. Unmarked numbers belong to inactive results. Inconclusive results are not listed. The source made the active and inactive calls. Unless noted, calls come from the whole dose curve; as a rule, active = well fitted curve in the direction sought with a large enough effect in the repeat runs; inconclusive = weak or mixed curves; inactive = no such curve, though single readings can be large; an effect the other way counts as inactive or inconclusive.

A short description of test [1]: qHTS assay to identify small molecule agonists of the constitutive androstane receptor (CAR) signaling pathway - cell viability counter screen (AID 1224836). Note: nearly all actives have a fitted effect of over 45% in size. Put shortly: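 Cells were seeded and incubated 4 hrs. Compounds were added across 15 concentrations together with PK11195 at 0.75 uM final. Plates were incubated 23 hrs at 37 C. CellTiter-Fluor was added and fluorescence measured.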

The nature of test [2]: qHTS assay to identify small molecule antagonists of the constitutive androstane receptor (CAR) signaling pathway - cell viability counter screen (AID 1224837). Note: nearly all actives have a fitted effect of over 45% in size. Put shortly:
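Fluorescence from CellTiter-Fluor served as the viability signal. Human hepatoma HepG2 cells stably bearing hCAR and CYP2B6-2.2kb received compound plus CITCO (50 nM final) for 23 hr.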

Test [3] has as its target Nuclear receptor subfamily 1 group I member 3 (Homo sapiens) (UniProt Q14994). Nature of the test: qHTS assay to identify small molecule antagonists of the constitutive androstane receptor (CAR) signaling pathway (AID 1224838).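 Note: HepG2 cells stably expressing hCAR with CYP2B6 luciferase reporter stimulated by CITCO; nearly all actives have a fitted effect of over 40% in size.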 The method in brief: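 Quantitative HTS in double-stable HepG2-CYP2B6-hCAR cells. After 4 h plating, cells get compound (15 concentrations) and CITCO at 50 nM final, incubate 24 h at 37 C, then ONE-Glo luminescence is read.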

Test [4] is described as follows: qHTS assay to identify small molecule antagonists of the estrogen related receptor signaling pathway with the pleiotropic PPARgamma coactivator (PGC) from Tox21 10K library - cell viability counter screen (AID 1224840; active = well fitted cell-killing curve with a large enough effect in the repeat runs, not every such curve was filed as active; note: nearly all actives have a fitted effect of over 40% in size; note: potency is the fitted concentration of half-maximal effect). The method in brief:
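Compounds in DMSO, alongside positive and negative controls, were pinned onto PGC/ERR cells (2,000 per well). Exposure lasted 17.5 hours at 37 C, followed by a 30-minute CellTiter-Fluor incubation and fluorescence reading.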

The nature of test [5]: qHTS assay to identify small molecule agonists of the estrogen related receptor signaling pathway with the pleiotropic PPARgamma coactivator (PGC) from Tox21 10K library (AID 1224842). Note: nearly all actives have a fitted effect of over 15% in size. Put shortly: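 Luminescence from One-Glo (30 min, room temperature) measured after PGC/ERR cells had 18 h at 37 C with pinned compound (23 nL in DMSO). Cells had been seeded at 2,000 per well and pre-incubated 6 h.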

Test [6] in a line: qHTS assay to identify small molecule agonists of the hypoxia (HIF-1) signaling pathway - cell viability counter screen (AID 1224844; calls by dose curve; note: nearly all actives have a fitted effect of over 50% in size; note: potency is the fitted concentration of half-maximal effect). Put shortly:
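Luminescent ATP content (CellTiter-Glo, 30 min, room temperature) served as the viability measure in HRE-bla ME-180 cells exposed to compounds for 17 hrs in low-serum medium (0.5% dialyzed FBS).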

Test [7] in a line: qHTS assay to identify small molecule agonists of the hypoxia (HIF-1) signaling pathway (AID 1224846; active = well fitted activation curve with a large enough effect in the signal ratio in the repeat runs, not every such curve was filed as active; the % refers to the signal ratio). Put shortly: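 Measured by blue/green FRET after loading CCF4-AM: beta-lactamase expressed from a hypoxia response element in ME-180 cells. Test agents were delivered in DMSO and left 17 hrs; cells had been plated 5 hrs earlier in low-serum (0.5% dialyzed FBS) medium.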
Test [8] in a line: qHTS assay to identify small molecule agonists of H2AX - cell viability counter screen (AID 1224847; calls by dose curve; note: nearly all actives have a fitted effect of over 30% in size; note: potency is the fitted concentration of half-maximal effect). The method in brief: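 Cytotoxicity counter screen in wild-type CHO-K1 cells: a 3 hr compound treatment at 37C across 15 concentrations, followed by CellTiter-Glo luminescence to gauge viable cells.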
The nature of test [9]: qHTS assay to identify small molecule antagonists of the estrogen related receptor (ERR) signaling pathway from Tox21 library (AID 1224848). Note: nearly all actives have a fitted effect of over 50% in size. Note: potency is the fitted concentration of half-maximal effect. Put shortly:
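Antagonist-mode screen of the Tox21 10K library in an NTP-provided ERR reporter cell line; 18 h compound exposure at 37 C, luminescence measured with ONE-Glo.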

Test [10] is described as follows: qHTS assay to identify small molecule agonists of the estrogen related receptor (ERR) signaling pathway from Tox21 library (AID 1224849; calls by dose curve; note: nearly all actives have a fitted effect of over 15% in size). The settings on record: ERR reporter cell line, ONE-Glo luciferase, 18 h; at 92.4 µM (top of the series) unless noted. Put shortly: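 We plated ERR reporter cells, waited 6 h, added compounds in DMSO by pin tool and incubated them 18 h at 37 C. ONE-Glo was then added and luminescence read after 30 min.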

The nature of test [11]: qHTS RealTime-Glo MT Cell Viability Assay in HEK293 cells - 32 hour (AID 1224868). Note: nearly all actives have a fitted effect of over 50% in size. Note: potency is the fitted concentration of half-maximal effect. Put shortly: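 Cells + reagent dispensed (600 cells/well, HEK293) → 5 h at 37 C/5% CO2 → 23 nL compound in DMSO pinned → 40 h at 37 C → luminescence read at 0, 8, 16, 24, 32, 40 h.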
Test [12] can be described thus: A CellTox Green Cytotoxicity Assay to monitor cytotoxicity in HEK293 cells - 0 hour (AID 1224869). Note: nearly all actives have a fitted effect of over 50% in size. Put shortly: (§1)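 Each value comes from one timepoint of a single continuous run in which HEK293 cells with CellTox Green were exposed to compound for up to 40 h at 37 C, dye fluorescence rising with cell death.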
Test [13] is described as follows: qHTS RealTime-Glo MT Cell Viability Assay in HepG2 cells - 40 hour (AID 1224870). Note: nearly all actives have a fitted effect of over 50% in size. Note: potency is the fitted concentration of half-maximal effect. The method in brief:
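Real-time viability: cells seeded at 600 per well together with NanoLuc and cell-permeant prosubstrate, compounds added after 5 h incubation. Luminescence tracked at 0, 8, 16, 24, 32 and 40 h of exposure.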

For test [14], the target named is Luciferin 4-monooxygenase (Photinus pyralis) (UniProt P08659). Nature of the test: qHTS assay to identify small molecule inhibitors of firefly luciferase (AID 1224835). Note: nearly all actives have a fitted effect of over 25% in size. Put shortly: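 Inhibition of purified Photinus luciferase is measured by luminescence. Substrate levels (D-luciferin, ATP) sit at their KM values. Each compound is tested in a concentration series.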

The target of test [15] is Nuclear receptor subfamily 1 group I member 3 (Homo sapiens) (UniProt Q14994). Nature of the test: qHTS assay to identify small molecule agonists of the constitutive androstane receptor (CAR) signaling pathway (AID 1224839).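 For activation: HepG2 cells stably carrying human CAR and a CYP2B6 luciferase reporter.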 Note: nearly all actives have a fitted effect of over 15% in size. Note: potency is the fitted concentration of half-maximal effect. Put shortly:
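Cells were plated and incubated 4 hrs, then dosed with compounds at 15 concentrations. PK11195 was added to 0.75 uM final. After 24 hrs at 37 C, luciferase luminescence was measured.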

A short description of test [16]: qHTS assay to identify small molecule antagonists of the estrogen related receptor signaling pathway with the pleiotropic PPARgamma coactivator (PGC) from Tox21 10K library (AID 1224841; call rule not given here; note: potency is the fitted concentration of half-maximal effect). The method in brief: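 Compound exposure ran 18 hours at 37 C in PGC/ERR cells (2,000/well) that had first rested 6 hours in a 37 C/5% CO2 incubator. Luciferase activity was then detected with One-Glo after a 30-minute room-temperature step.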

In test [17] the target is Thyrotropin receptor (Homo sapiens) (UniProt P16473). Nature of the test: qHTS assay to identify small molecule agonists of the thyroid stimulating hormone receptor (TSHR) signaling pathway (AID 1224843; calls by dose curve; note: nearly all actives have a fitted effect of over 45% in size; note: potency is the fitted concentration of half-maximal effect). Put shortly:
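Screening of the Tox21 10K collection used HEK293 cells engineered with TSHR at 800 cells per well. After a 30-min room-temperature compound exposure, HTRF cAMP reagents were added and fluorescence recorded 1 h later.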

Test [18] in a line: qHTS RealTime-Glo MT Cell Viability Assay in HepG2 cells - 24 hour (AID 1224867). Note: nearly all actives have a fitted effect of over 50% in size. Note: potency is the fitted concentration of half-maximal effect. The method in brief: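 Real-time, nonlytic viability: 600 HepG2 cells/well mixed with NanoLuc enzyme plus prosubstrate; 5 h settle, compound (DMSO) added by pintool; luminescence monitored over 40 h at 37 C.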
Test [19] can be described thus: A CellTox Green Cytotoxicity Assay to monitor cytotoxicity in HEK293 cells - 40 hour (AID 1224871). Note: nearly all actives have a fitted effect of over 45% in size. The method in brief:
as §1

The nature of test [20]: qHTS assay to identify small molecule agonists of H2AX (AID 1224845; active = well fitted activation curve with a large enough effect in the signal ratio in the repeat runs, not every such curve was filed as active; the % refers to the signal ratio). Put shortly:
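Phospho-H2AX Ser139 measured by HTRF (ex 320 nm; em 665 and 620 nm) after 24 hr antibody incubation. Compounds, 15 concentrations, 0.76% DMSO, were applied to CHO-K1 cells for 3hr at 37C before lysis.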
% is set by controls: 0 for no effect and ±100 for the full control effect.

Sequence of Nuclear receptor subfamily 1 group I member 3 (Homo sapiens) (Q14994 whole entry, looked up): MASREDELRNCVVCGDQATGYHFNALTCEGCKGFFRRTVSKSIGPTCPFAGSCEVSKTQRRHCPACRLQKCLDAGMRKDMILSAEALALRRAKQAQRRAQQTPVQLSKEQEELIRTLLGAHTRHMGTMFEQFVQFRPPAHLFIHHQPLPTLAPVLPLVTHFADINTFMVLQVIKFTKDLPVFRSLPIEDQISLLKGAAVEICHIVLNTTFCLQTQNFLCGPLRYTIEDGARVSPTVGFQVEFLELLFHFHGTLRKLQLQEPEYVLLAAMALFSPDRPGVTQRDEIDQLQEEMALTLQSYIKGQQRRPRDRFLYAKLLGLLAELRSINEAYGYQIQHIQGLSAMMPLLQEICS
Sequence of Luciferin 4-monooxygenase (Photinus pyralis) (P08659 whole entry, looked up): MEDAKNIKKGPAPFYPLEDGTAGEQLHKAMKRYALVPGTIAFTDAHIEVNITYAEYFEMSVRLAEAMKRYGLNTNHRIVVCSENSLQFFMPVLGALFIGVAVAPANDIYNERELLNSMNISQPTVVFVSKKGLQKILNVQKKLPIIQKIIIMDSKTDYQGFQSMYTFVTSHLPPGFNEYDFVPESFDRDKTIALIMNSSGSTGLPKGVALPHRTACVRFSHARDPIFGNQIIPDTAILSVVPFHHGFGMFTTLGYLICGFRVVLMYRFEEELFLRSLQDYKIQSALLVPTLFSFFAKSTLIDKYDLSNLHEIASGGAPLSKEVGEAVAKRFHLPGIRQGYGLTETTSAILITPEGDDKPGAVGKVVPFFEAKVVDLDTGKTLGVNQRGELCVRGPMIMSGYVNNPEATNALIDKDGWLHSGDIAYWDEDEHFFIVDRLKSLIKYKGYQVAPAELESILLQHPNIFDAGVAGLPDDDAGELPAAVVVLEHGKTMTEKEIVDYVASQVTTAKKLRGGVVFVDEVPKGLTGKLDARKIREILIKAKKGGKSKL
Sequence of Thyrotropin receptor (Homo sapiens) (P16473 whole entry, looked up): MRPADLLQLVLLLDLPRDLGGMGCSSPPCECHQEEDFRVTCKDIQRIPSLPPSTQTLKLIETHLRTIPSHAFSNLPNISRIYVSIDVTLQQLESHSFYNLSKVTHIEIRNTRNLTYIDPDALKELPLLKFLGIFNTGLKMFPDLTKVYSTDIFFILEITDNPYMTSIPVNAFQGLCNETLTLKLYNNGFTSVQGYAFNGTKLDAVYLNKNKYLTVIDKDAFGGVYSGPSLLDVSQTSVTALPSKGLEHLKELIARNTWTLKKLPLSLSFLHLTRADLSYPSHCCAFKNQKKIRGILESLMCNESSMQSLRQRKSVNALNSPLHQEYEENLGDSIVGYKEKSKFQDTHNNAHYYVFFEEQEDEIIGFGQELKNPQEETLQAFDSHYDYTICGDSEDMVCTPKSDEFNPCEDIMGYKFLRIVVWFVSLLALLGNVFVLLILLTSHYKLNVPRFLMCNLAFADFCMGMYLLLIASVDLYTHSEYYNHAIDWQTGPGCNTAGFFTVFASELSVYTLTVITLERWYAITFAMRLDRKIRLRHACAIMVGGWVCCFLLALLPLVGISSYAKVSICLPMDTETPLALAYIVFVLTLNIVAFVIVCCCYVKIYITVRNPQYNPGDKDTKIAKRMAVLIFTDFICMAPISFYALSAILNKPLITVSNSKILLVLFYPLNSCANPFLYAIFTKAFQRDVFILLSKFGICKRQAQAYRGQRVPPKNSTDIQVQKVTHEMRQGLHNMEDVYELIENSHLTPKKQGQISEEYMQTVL

Take `CCCCCCI`: the Potency result in test [1], in test [2], in test [3], in [4], in [6] and in [8] was “inactive” each time. Further, the Potency result in [9], in test [11] and in test [12] was “inactive” in each case. Moreover, the outcome in test [5] and in test [7] was inactive. Also, in [10], the activity change, positive = activation was -0.122%. Moreover, in test [13], the Potency was 24.6 µM (active).
`CC1(C)COP(Oc2ccccc2)OC1`: the Potency entry in test [14], in test [3], in test [15], in [4], in [16] and in [17] was “inactive” in each case. The Potency result in test [6], in test [8], in test [9], in test [18], in [11] and in test [12] was “inactive” in each case. In addition, the Potency result in test [13] and in test [19] was “inactive” throughout. Also, the molecule was classed as inactive in test [5] and in test [7]. Besides, the activity change, positive = activation in test [10] was 6.55%.
On to `Cc1ncc(CNC(=O)N(CCCl)N=O)c(N)n1`, for which the Potency entry in [14], in test [2], in test [4], in test [17], in test [6] and in test [20] was “inactive” each time. The Potency result in test [8], in test [18], in test [11], in test [12], in test [13] and in [19] was “inactive” in each case.
In the case of `O=[N+]([O-])c1cccc2c([N+](=O)[O-])cccc12`, the Potency result in test [14], in test [3], in [17], in test [6], in test [20] and in test [18] was “inactive” in each case. Besides, the Potency result in test [12], in test [13] and in test [19] was “inactive” each time. The Potency in [16] was 34.6 µM (active); in test [9] it was 30.8 µM (active); in [11], 49.2 µM (active). The molecule was called inactive in test [5] and in [7]. For the same molecule, the activity change, positive = activation in test [10] is -66%.
Take `CC(COc1ccc(Oc2ccccc2)cc1)Oc1ccccn1` (stereo not drawn): the Potency result in test [2], in test [3], in test [4], in [16], in test [6] and in test [20] was “inactive” in each case. The Potency entry in test [9], in test [18], in test [12], in test [13] and in test [19] was “inactive” each time. Moreover, the Potency in [15] is 54.4 µM (active). For the same molecule, the molecule was called inactive in test [5] and in [7]. For the same molecule, in test [10], the activity change, positive = activation is 0.411%.
On to `CC(C(=O)c1ccccc1)N(C)C` (stereo not drawn), for which the Potency entry in test [14], in [2], in test [4], in [6], in [20] and in test [8] was “inactive” in each case. Further, the Potency entry in test [18], in test [11], in test [12], in test [13] and in [19] was “inactive” throughout. Moreover, the call in test [7] was inactive.
As for `N#CC(CCc1ccc(Cl)cc1)(Cn1cncn1)c1ccccc1` (stereo not drawn), the Potency result in test [14], in test [3], in [20] and in test [12] was “inactive” in each case. Moreover, the Potency in [4] is 34.4 µM (active); in [16], 34.4 µM (active); in test [17], 8.63 µM (active); in test [6], 30.9 µM (active); in test [8], 50.5 µM (active); in [9] it was 17.2 µM (active). In addition, the values for the Potency in test [18], in [11] and in test [13] were 38.9 µM (active), 17.4 µM (active) and 49 µM (active), respectively. Further, the molecule was called inactive in [5]. Further, the activity change, positive = activation in test [10] was -69.7%.
Take `CCC(C)(C)c1cc(-n2nc3ccccc3n2)c(O)c(C(C)(C)CC)c1`: the Potency entry in [14], in [3], in test [15], in [17], in test [8] and in test [18] was “inactive” each time. Besides, the Potency entry in test [12], in test [13] and in test [19] was “inactive” throughout. The Potency was 49.3 µM (active) in test [16] and 39.2 µM (active) in test [9]. Moreover, the outcome in [5] and in test [7] was inactive. For the same molecule, the activity change, positive = activation in [10] was -66.5%.
